In PubChem BioAssay AID686978 (National Center for Advancing Translational Sciences (NCATS), 2013) one finds Potency data, which are given here for 104 compounds.

Values joined by “and” are separate entries in the source; they are usually repeats but may differ in a detail not shown here. Equal values may be shown once. The whole screen tested about 420,000 compounds, of which about 64,000 (15%) were called active. Not shown: some 27% with an inconclusive outcome. The call rests on the fitted dose curve; in most records, active means well fitted inhibition curve with a large enough effect; inconclusive means small, poorly fitted or top-dose-only effect; inactive means flat fitted curve, though single readings scatter. Not all results are given here. Entries that show only a call come without a potency.
Potency means the concentration at half of the fitted maximal effect.

The experiment can be described thus: qHTS for Inhibitors of human tyrosyl-DNA phosphodiesterase 1 (TDP1): qHTS in cells in absence of CPT. Further: nearly all actives have a fitted effect of over 55% in size. The following applies: DT40 Tdp1-/- hTDP1 cells, no CPT, ATP luminescence, 48 h; activity change, negative = growth inhibition: at 46.2 µM (top of the series). In a few lines: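 A cellular qHTS used chicken DT40 cells lacking endogenous Tdp1 but carrying stably transfected human TDP1. Compounds were applied without camptothecin, and cell growth kinetics were judged by ATP-dependent luminescence after ≥48 hr.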
A general note: Quantitative high-throughput screening tests each substance at several concentrations.
As to `COC(=O)[C@@H]1CC2=CC(=O)CC[C@]2(C)[C@@]23O[C@@H]2C[C@@]2(C)[C@@H](CC[C@@]24CCC(=O)O4)[C@H]13`, the Potency entry was “inactive”.

Take `COc1ccc(C(O)(C2CCCCC2)C(CN2CCCC2)c2ccccc2)cc1` (centres undefined): the Potency was 18.4 µM (active).

For `Cc1ccc(NC(=O)/C(=C\c2ccccc2)NC(=O)c2ccco2)cc1`, the Potency entry is “inactive”.

Consider `COc1ccc(-c2cc(=O)oc3cc(OC(C)C(=O)NCC4CCC(C(=O)O)CC4)ccc23)cc1` (centres undefined), for which the Potency entry was “inactive”.

With `COc1ccc(C)cc1NC(=O)CCS(=O)(=O)c1cccc2nonc12`, the Potency result was “inactive”.

On to `CCCCN(C(=O)C(CCSC)N1C(=O)c2ccccc2C1=O)c1c(N)n(CCC)c(=O)[nH]c1=O` (centres undefined), for which the Potency entry is “inactive”.

As for `CCOc1c2ccc(C(=O)NCc3ccc4c(c3)OCO4)cc2nn1C`, the Potency result was “inactive”.

As to `O=[N+]([O-])c1ccccc1/C=C/CN1CCCC(CO)C1` (centres undefined), the Potency result was “inactive”.

Regarding `CN(C)S(=O)(=O)c1ccc(NC(=O)COC(=O)Cn2[nH]c(=O)c3ccccc3c2=O)cc1`, the Potency result is “inactive”.

As to `Cc1ccc(S(=O)(=O)N(C)C)cc1NC(=O)COC(=O)/C=C/c1cccs1`, the Potency entry was “inactive”.

`O=C(COCc1cc(-c2ccc3c(c2)OCO3)on1)N1CCN(c2cccc(Cl)c2)CC1`: the Potency result was “inactive”.

On to `O=C(Nc1ccon1)c1nc[nH]c1C(=O)NCc1ccccc1`, for which the Potency result is “inactive”.

With `O=C(NCc1ccccn1)c1cc2ccccc2oc1=O`, the Potency entry was “inactive”.

Regarding `COCCNC(=O)C1C(=O)Nc2ccccc2C(=O)N1c1ccc2c(c1)OCCO2` (centres undefined), the Potency entry was “inactive”.

On to `O=C(CCNc1n[nH]c(=O)[nH]c1=O)N/N=C\c1ccc(Br)cc1`, for which the Potency result was “inactive”.

As for `COc1ccc(CS(=O)/C(Cl)=C(/Cl)C(=O)Nc2ccc(OC)nc2)cc1` (centres undefined), the Potency was 0.13 µM (active).

With `CC(=O)c1c(C)[nH]c(C(=O)COc2ccc3c(C)cc(=O)oc3c2)c1C`, the Potency was 20.6 µM (active).

As for `CC(=O)N1CCc2c(sc(NC(=O)CCS(=O)(=O)c3ccccc3)c2C#N)C1`, the Potency was 14.6 µM (active).

As for `O=C(CN1CCOCC1)Nc1c(-c2ccccc2)c2cc(Br)ccc2[nH]c1=O`, the Potency entry is “inactive”.

With `O=C(/C=C/c1ccc([N+](=O)[O-])o1)NNC(=O)c1ccc(F)cc1`, the Potency is 1.84 µM (active).

For `Cc1noc(C)c1S(=O)(=O)N(C)C[C@H]1Oc2ccc(NC(=O)C3CCCCC3)cc2C(=O)N([C@H](C)CO)C[C@@H]1C`, the Potency result was “inactive”.

Take `COc1cc2nc(C#Cc3nc4cc(OC)c(OC)cc4[nH]3)[nH]c2cc1OC`: the Potency entry is “inactive”.

Consider `CCCC(=O)C1=C(N(C)c2ccccc2)CC(C)(C)C(C(=O)OC)C1=O` (centres undefined), for which the Potency entry is “inactive”.

Take `O=C(OCC1OC(Oc2ccc(O)cc2)C(O)C(O)C1O)c1ccccc1` (centres undefined): the Potency entry is “inactive”.

For `COc1cccc(CNCc2c(C(=O)O)n(Cc3ccc(C)cc3)c3cc(C)ccc23)c1OC`, the Potency is 16.4 µM (active).

For the compound `Cc1ccc(NC(=O)NNC(=O)c2sccc2-n2cccc2)cc1`, the Potency entry was “inactive”.

As to `Cc1cccc(-c2nnc(SCC(=O)O)n2Cc2ccccc2)c1`, the Potency result is “inactive”.

For `CCOC(=O)c1[nH]c2ccc(C)cc2c1N=C(C)N(C)C`, the Potency result is “inactive”.

For the compound `Cc1cc(C(C)(C)C)n2nc(C)c(-c3ccccc3)c2n1`, the Potency entry is “inactive”.

Take `Cc1ccc(CNS(=O)(=O)c2ccc3c(c2)N(C)CCO3)cc1`: the Potency result was “inactive”.

In the case of `Cc1ccc(C(=O)Nc2cc3c(cc2N2CCCC2)n(C)c(=O)c(=O)n3C)cc1`, the Potency was 20.6 µM (active).

In the case of `COC(=O)C1(CCSC)NC(c2ccc(OC)cc2OC)C2C(=O)N(c3cccc(C(C)=O)c3)C(=O)C21` (centres undefined), the Potency entry was “inactive”.

Turning to `CCOc1cccc(NC(=O)CC#N)c1`, the Potency entry was “inactive”.

As for `COc1ccccc1C(=O)NCC(=O)OCC(=O)Nc1nnc(-c2ccccc2)o1`, the Potency entry is “inactive”.

Take `COc1cc(/C=N/N=C(\N)c2nonc2N)cc(OC)c1OC`: the Potency result is “inactive”.

As for `O=C(CN(Cc1ccccc1)C(=O)c1ccc2c(c1)OCCO2)NCc1ccc2c(c1)OCO2`, the Potency result was “inactive”.

Regarding `CN(C)S(=O)(=O)c1ccc(N2CCCC2)c(C(=O)NCc2ccccc2)c1`, the Potency result was “inactive”.

Regarding `CC1CCN(C(=O)c2ccccc2NC(=O)Cc2ccccc2)CC1`, the Potency result was “inactive”.

For the compound `CCOC(=O)CNC(=O)CN1C(=O)CCSc2ccccc21`, the Potency entry is “inactive”.

Consider `CCOc1ccc(-n2c(O)c(/C=N/Nc3nc(C)cc(C)n3)c3ccccc3c2=O)cc1`, for which the Potency was 3.26 µM (active).

With `NC(=O)CCCC1=NS(=O)(=O)c2ccccc2N1`, the Potency result was “inactive”.

On to `O=C(O)C#Cc1cccc2ccccc12`, for which the Potency result is “inactive”.

With `O=C(NC1CCCC1)c1ccc(Br)s1`, the Potency result was “inactive”.

Turning to `CCc1nn(CC(=O)N2CCN(CC)CC2)c(=O)c2cccn12`, the Potency entry is “inactive”.

Regarding `COc1ccc(C(C)(NC(C)=O)c2nc(-c3ccc(S(C)(=O)=O)cc3)cs2)cc1` (centres undefined), the Potency entry is “inactive”.

For the compound `CN(CC(=O)Nc1cccc(F)c1)C(=O)CC1CCCC1`, the Potency entry was “inactive”.

Consider `CC1CCCCC1NC(=O)COC(=O)Cc1ccc(Cl)cc1` (centres undefined), for which the Potency result was “inactive”.

Turning to `COc1ccc(NC(=O)N2CCCC(c3nc(-c4ccc(F)cc4)no3)C2)cc1` (centres undefined), the Potency result is “inactive”.

`Cc1ccc(NC(=O)Cn2sc3ccccc3c2=O)cc1`: the Potency is 4.61 µM (active).

As to `Cc1ccc(OCCCC(=O)N2CCOCC2)c(C)c1`, the Potency entry is “inactive”.

On to `CC1=C(C(=O)N(C)C)C(c2ccccc2OC(F)F)NC(=O)N1` (centres undefined), for which the Potency result was “inactive”.

`COc1cccc(/C=N/NC(=O)c2[nH]nc3c2CCc2ccccc2-3)c1O`: the Potency is 2.91 µM (active).

Consider `CCOC(=O)c1c(S(=O)(=O)NCC(=O)Nc2ccc(C)cc2)c(C)n(C)c1C`, for which the Potency result was “inactive”.

On to `COc1ccc(S(=O)(=O)N(C)C[C@@H]2Oc3ccc(NS(=O)(=O)c4cn(C)cn4)cc3C(=O)N([C@@H](C)CO)C[C@@H]2C)cc1`, for which the Potency result was “inactive”.

Consider `O=S(=O)(c1cccs1)N1CCc2ccccc2C1`, for which the Potency entry was “inactive”.

`Cc1ccccc1C(=O)Nc1ccccc1NC(=O)c1ccccc1C`: the Potency entry is “inactive”.

Take `O=c1cc(CN2CCN(S(=O)(=O)/C=C/c3ccccc3)CC2)c2ccc(O)cc2o1`: the Potency is 20.6 µM (active).

For the compound `Cc1cc(C)cc(OCC(=O)NNC(=O)CCN2C(=O)c3ccccc3C2=O)c1`, the Potency result is “inactive”.

`Cc1ccc(C(=O)Nc2nc3ccc(Cl)cc3s2)o1`: the Potency result is “inactive”.

In the case of `CCOCCCNC(=O)C1(O)c2cc(Br)ccc2NC(=O)N1c1ccc(C)c(C)c1` (centres undefined), the Potency entry was “inactive”.

`CCOC(=O)c1cccc(NS(=O)(=O)c2cn(C)c(C)n2)c1`: the Potency entry is “inactive”.

Turning to `C[N+](C)(C)CCCCCNCC12CC3CC(CC(C3)C1)C2`, the Potency result was “inactive”.

As for `CC(C)(C)c1ccc(C(CC(=O)O)NS(=O)(=O)Cc2ccccc2)cc1` (centres undefined), the Potency entry was “inactive”.

Take `O=C(CN1C(=O)/C(=C\c2ccccc2F)SC1=S)Nc1nc2ccccc2s1`: the Potency result is “inactive”.

Regarding `O=S(=O)(Nc1cc(Cl)ccc1N1CCOCC1)c1ccccc1Cl`, the Potency entry was “inactive”.

For the compound `O=C(c1cnc(Cl)c(Cl)c1)N1CCN(S(=O)(=O)c2ccc(F)cc2)CC1`, the Potency entry was “inactive”.

Take `CCCCn1nc(C(=O)OCC(=O)Nc2sccc2C(N)=O)c2ccccc2c1=O`: the Potency result was “inactive”.

On to `CN(C)c1nc(N)nc(CSc2ccccn2)n1`, for which the Potency result was “inactive”.

As for `CC1CCCN(CC(=O)Nc2cc(Cl)ccc2Oc2ccccc2)C1` (centres undefined), the Potency was 16.4 µM (active).

With `COc1ccc(/C(N)=N/OC(=O)Oc2ccccc2)cc1`, the Potency entry was “inactive”.

For the compound `COc1cccc(CNS(=O)(=O)c2ccc3c(c2)CC(C)N3C(=O)C2CCC2)c1` (centres undefined), the Potency is 16.4 µM (active) and 7.31 µM (active).

Consider `CCCCc1cc(=O)oc2cc(C)cc(OCc3nn[nH]n3)c12`, for which the Potency entry is “inactive”.

On to `CNC(=S)NNC(=O)c1oc2nc(-c3ccccc3)cc(-c3ccco3)c2c1N`, for which the Potency entry was “inactive”.

In the case of `COc1ccccc1NC(=O)c1oc2ccccc2c1NC(=O)COc1ccccc1OC`, the Potency result was “inactive”.

Consider `O=[N+]([O-])c1c(NCCO)cc(Sc2nc3ccccc3s2)c2nonc12`, for which the Potency was 1.03 µM (active).

`CCSc1ccccc1C(=O)Nc1ccc2c(c1)OCO2`: the Potency entry was “inactive”.

For the compound `CCOc1cc(NS(=O)(=O)c2ccc(OC)cc2)c(OCC)cc1NC(C)=O`, the Potency result was “inactive”.

As to `Cc1ccc2nc(N3CCN(C(=O)c4ccco4)CC3)sc2c1`, the Potency entry was “inactive”.

As for `COc1cc(C(=O)N(Cc2ccc(C(C)C)cc2)C2CCS(=O)(=O)C2)cc(OC)c1OC` (centres undefined), the Potency result was “inactive”.

Regarding `CC(=O)N1C[C@@H](CO)[C@@H](N(C)C(=O)c2ccco2)C[C@H]1c1ccccc1`, the Potency result was “inactive”.

Take `COc1cc(OC)cc(C(=O)Nc2ccc(S(=O)(=O)Nc3cc(C)on3)cc2)c1`: the Potency entry is “inactive”.

With `O=C1Nc2c(Br)cc(Br)cc2C1(O)N1CCOCC1` (centres undefined), the Potency was 3.66 µM (active).

With `NC(=O)CSc1oc(-c2cccs2)nc1S(=O)(=O)c1ccccc1`, the Potency result was “inactive”.

For the compound `O=C1N/C(=C/c2cccs2)C(=O)N1Cc1ccc(F)cc1`, the Potency result was “inactive”.

As for `Cn1c(=O)cc(OCC(=O)N2CCN(c3ccccc3)CC2)c2ccccc21`, the Potency result was “inactive”.

For the compound `COc1cc(-c2n[nH]c(=S)n2Cc2ccccc2)cc(OC)c1OC`, the Potency entry is “inactive”.

Take `COC(=O)c1ccc(NC(=S)NN2CCOCC2)cc1`: the Potency result is “inactive”.

As for `O=C(O)C1CCCCC1C(=O)N1CCN(S(=O)(=O)c2ccc(F)cc2)CC1` (centres undefined), the Potency entry is “inactive”.

Take `O=C1CC(c2ccccc2)=NN1c1ccc([N+](=O)[O-])cc1`: the Potency is 16.4 µM (active).

On to `O=C(Nc1nc(-c2ccc3c(c2)OCO3)cs1)c1ccncc1`, for which the Potency was 13 µM (active).

Consider `CC(C)C(NC(=O)c1c(F)cccc1F)C(=O)NNC(=O)c1ccccc1` (centres undefined), for which the Potency result was “inactive”.

Regarding `O=c1c2[nH]c3ccc(Cl)cc3c2ncn1Cc1ccccn1`, the Potency entry is “inactive”.

For `O=C(COc1ccc(S(=O)(=O)NCCc2ccccc2)cc1)N1CCCC1`, the Potency result was “inactive”.

Turning to `OCc1n[nH]c(CO)n1`, the Potency entry is “inactive”.

On to `CCN1CCC(O)(/C=C/c2ccc(C)cc2)C(C(=O)/C=C/c2ccc(C)cc2)C1` (centres undefined), for which the Potency was 4.61 µM (active).

Turning to `CCc1nnc(NC(=O)CCC(=O)O)s1`, the Potency result was “inactive”.

As to `COc1ccccc1N1CC(C(=O)NCCN2C(=O)S/C(=C\c3cccnc3)C2=O)CC1=O` (centres undefined), the Potency result was “inactive”.

In the case of `Cc1ccc2c(O)c(Cc3ccccc3)c(=O)[nH]c2n1`, the Potency entry is “inactive”.

In the case of `COc1cccc(-c2cnc(C(O)c3ccccc3OC)[nH]2)c1` (centres undefined), the Potency result was “inactive”.

As to `O=C(Nc1cccc2cccnc12)c1cccc(N2C(=O)CCC2=O)c1`, the Potency result is “inactive”.

For `CCOCc1nnc(NC(=O)CCS(=O)(=O)Cc2ccccc2)s1`, the Potency is 18.4 µM (active).

Turning to `O=c1c2ccccc2nc2n1C(CSc1ccc(F)cc1)CN2` (centres undefined), the Potency entry was “inactive”.

For the compound `COc1ccc(-c2cc3ccc(OCc4nn[nH]n4)cc3oc2=O)cc1`, the Potency entry is “inactive”.

With `C=CCn1c(SCc2nnc(-c3ccccc3)o2)nnc1C(O)c1ccccc1` (centres undefined), the Potency result was “inactive”.
